# Molecular target: Left-right determination factor 2 (Homo sapiens) (UniProt O00292)
# Test: LEFTY2 binders on small-molecule microarrays, primary screen, biochemical, small-molecule microarray, 635 nm fluorescence scan (AID 1110)
# Conditions: LEFTY2 binding, higher = more signal
# Left-right determination factor 2 (Homo sapiens), sequence (O00292 whole entry, looked up): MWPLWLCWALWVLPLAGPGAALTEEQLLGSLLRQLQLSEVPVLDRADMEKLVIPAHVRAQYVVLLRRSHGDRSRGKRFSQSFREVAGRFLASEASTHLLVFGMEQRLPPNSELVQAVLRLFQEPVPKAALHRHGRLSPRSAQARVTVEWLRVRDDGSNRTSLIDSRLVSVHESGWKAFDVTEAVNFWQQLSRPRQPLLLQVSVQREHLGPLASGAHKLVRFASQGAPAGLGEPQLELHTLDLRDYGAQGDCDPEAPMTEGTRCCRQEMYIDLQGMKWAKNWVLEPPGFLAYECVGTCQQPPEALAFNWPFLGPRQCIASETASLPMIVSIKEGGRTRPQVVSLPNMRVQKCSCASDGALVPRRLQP
row,SMILES,composite z-score
1,COc1c(C)cc(-c2cc3c(c(-c4ccc(Oc5ccccc5)cc4)n2)[Si](C(C)C)(C(C)C)OC3)cc1C,-0.0065
2,CCOC(=O)C[C@H]1[C@H](OC(=O)c2ccc(-c3ccccc3)cc2)[C@@H](NC(=O)c2ccc3ccccc3c2)c2cc(OCCCO)ccc2N1C(=O)Cc1ccc(OC)cc1,0.0216
3,CC(C)C(=C=CC[C@@H](O)c1ccccc1OCCO)C[C@@H](O)c1ccccn1,0.28
4,CN(C)C(=O)[C@@]1(CCC(=O)OC(C)(C)C)N=C(c2ccc(OCCCO)cc2)O[C@H]1c1ccccc1,-0.964
5,C=CCN1C(=O)[C@]2(O[C@H](CCO)[C@@H]([Si](C)(C)c3ccc(OC)cc3)[C@@H]2C)c2cc(NC(=O)[C@H](C)O)ccc21,0.0707
6,Cc1ccc(S[C@]2(C(=O)NCCN3CCOCC3)CC(=O)N(Cc3cc(C(F)(F)F)cc(C(F)(F)F)c3)[C@@H]2c2ccc(CO)cc2I)cc1,-1.45
7,CCOC(=O)C[C@H]1[C@H](OC(=O)c2ccc(C(=O)c3ccccc3)cc2)[C@@H](NC(=O)C2CCCCC2)c2cc(OCCCO)ccc2N1C(=O)c1ccccc1,0.239
8,CC(C)(C)N1CC=CC23O[C@@H]4/C=C\CCCOC(=O)C4[C@H]2C(=O)N(CCO)[C@@H]3C1=O (some centres not stated),-0.679
9,CC1CC/C=C\[C@H]2OC34C=CCN(Cc5ccccc5)C(=O)[C@H]3N(CCCCCO)C(=O)[C@@H]4C2C(=O)O1 (some centres not stated),-0.918

# Molecular target: Calmodulin-1 (Homo sapiens) (UniProt P0DP23)
# Test: CALM1 binders on microarrays, EGTA buffer, profiling panel, biochemical, small-molecule microarray, Cy5-labelled CALM1 (AID 1111);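 note: labelled calmodulin applied in Tris saline Tween buffer holding calcium plus EGTA and DTT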
# Conditions: Cy5-CALM1 binding fluorescence, higher = more signal
row,SMILES,composite z-score
1,COC(=O)c1c(CC[C@@H](CO)NC(=O)N[C@@H](Cc2ccccc2)Cn2cc(C3(O)CCCCC3)nn2)oc(C(C)=O)c1C(=O)OC,0.267
2,Cc1ccc(S[C@]2(C(=O)NCc3ccccc3)CC(=O)N(Cc3ccccc3Cl)[C@@H]2c2ccc(CO)cc2I)cc1,-0.162
3,COCCOC(=O)N1C(=O)[C@@]2(c3cc(C#Cc4ccc(OC)cc4)ccc31)[C@H](C(=O)N1CCN(c3ncccn3)CC1)[C@H]1C(=O)O[C@H](c3ccccc3)[C@H](c3ccccc3)N1[C@@H]2c1ccc(O)cc1,0.958
4,CC(C)(C)OC(=O)CC[C@@]1(C(=O)NCCN2CCOCC2)N=C(c2ccc(OCCCO)cc2)O[C@@H]1c1ccccc1,1.59
5,COCCOC(=O)N1C(=O)[C@@]2(c3cc(C#CC4(O)CCCCCC4)ccc31)[C@H](C(=O)N1CCCCCCC1)[C@H]1C(=O)O[C@H](c3ccccc3)[C@H](c3ccccc3)N1[C@@H]2c1ccccc1OCCO,1.79
6,CC(C)c1ccc(NN2C(C(O)c3c(F)cccc3Cl)C=CC3C(=O)N(c4ccccc4)C(=O)C32)cc1 (configuration not stated),1.88
7,O=C1OCC=C[C@H]2OC34C=CCN(c5ccc6ccccc6c5)C(=O)[C@H]3N(CCCO)C(=O)[C@@H]4[C@@H]12 (some centres not stated),-0.0892
8,CCCCC(CC)C(O)C1C=CC2C(=O)N(c3ccccc3)C(=O)C2N1Nc1ccccc1 (configuration not stated),1.25
9,O=C1C=CC(=O)[C@@H]2CC(COc3ccccc3)=C3[C@@H](CCc4ccccc4)OB(O)C[C@@H]3[C@H]12,-0.413
10,NC(=O)NCC#Cc1ccc2c(c1)[C@]1(C(=O)N2)[C@H](C(=O)NC[C@H](O)c2ccccc2)[C@H]2C(=O)O[C@H](c3ccccc3)[C@H](c3ccccc3)N2[C@@H]1c1ccc(O)cc1,2
11,COC(=O)[C@@]1(Cc2ccccc2)[C@H]2c3cc(C(=O)N(C)C)n(Cc4c(-c5ccccc5)noc4C)c3C[C@H]2CN1C(=O)c1ccccc1,1.16
12,[N-]=[N+]=Nc1ccccc1[C@H]1OC(c2ccc(OCCCO)cc2)=N[C@@]1(CCS(=O)(=O)c1ccccc1)C(=O)O,1.16
13,COCCCNC(=O)[C@@]1(C)c2ccccc2C(=O)N(Cc2cc(C(F)(F)F)cc(C(F)(F)F)c2)[C@H]1c1ccc(CO)cc1,0.0356
14,CC(C)(C)N1CC=CC23O[C@@H]4C=CCOC(=O)[C@@H]4[C@H]2C(=O)N(CCCCCO)[C@@H]3C1=O (some centres not stated),-0.821
15,CC(C)N1C(=O)c2ccccc2[C@@H](C(=O)NCCCN(C)C)[C@@H]1c1ccc(CO)cc1,0.341
16,COc1ccc(C(=O)Nc2cccc(CN3C(=O)[C@]4(O[C@H](CC(=O)N5CCC[C@H]5CO)[C@@H]([Si](C)(C)c5ccc(OC)cc5)[C@@H]4C)c4ccccc43)c2)cc1,0.418
17,O=C(CS)NCCCCCCNC(=O)[C@@H]1C[C@@H]2C(=O)N3CCC[C@H]3C(=O)N2[C@@H]1c1ccc(O)cc1,0.347
18,C=C[C@@H](COC(C)=O)N(Cc1ccccc1[N+](=O)[O-])S(=O)(=O)c1ccc(Br)cc1,0.198
